Measured values from the supplement of paper PMC10849652.
Of roughly 7,900 targets only a part is listed; those with a hit were picked by preference. About 0.6% of all pairs of compound and target were hits. Values without a mark were called inactive.

Each target was assayed with Cc1cc(Nc2cc(CN3CCOCC3)c3nc(C)c(Cc4ccc(Cl)cc4F)n3n2)n[nH]1 [gandotinib] (assay: log2 fold change, soluble protein after heating vs DMSO (PISA); higher = thermal stabilisation; K562 cells, 10 uM, 30 min; active = over 0.2 and 3.5 SD of the protein, either way, in both replicates (recomputed)).
In short: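 K562 cells at 2×10^6 cells/mL were treated with 10 μM compound for 30 min. Aliquots were heated for 3 min across 48°C-58°C, pooled, and extracted in PBS with 0.5% NP-40 at 4°C; soluble protein was the supernatant after 21,000xg for 90 min. Soluble protein was quantified by TMTpro 16plex LC-MS/MS with channel sums equalised, and reported as log2 fold change in thermal stability against DMSO controls, with values from duplicates.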

UniProt O15355, sequence (O15355 whole entry, looked up): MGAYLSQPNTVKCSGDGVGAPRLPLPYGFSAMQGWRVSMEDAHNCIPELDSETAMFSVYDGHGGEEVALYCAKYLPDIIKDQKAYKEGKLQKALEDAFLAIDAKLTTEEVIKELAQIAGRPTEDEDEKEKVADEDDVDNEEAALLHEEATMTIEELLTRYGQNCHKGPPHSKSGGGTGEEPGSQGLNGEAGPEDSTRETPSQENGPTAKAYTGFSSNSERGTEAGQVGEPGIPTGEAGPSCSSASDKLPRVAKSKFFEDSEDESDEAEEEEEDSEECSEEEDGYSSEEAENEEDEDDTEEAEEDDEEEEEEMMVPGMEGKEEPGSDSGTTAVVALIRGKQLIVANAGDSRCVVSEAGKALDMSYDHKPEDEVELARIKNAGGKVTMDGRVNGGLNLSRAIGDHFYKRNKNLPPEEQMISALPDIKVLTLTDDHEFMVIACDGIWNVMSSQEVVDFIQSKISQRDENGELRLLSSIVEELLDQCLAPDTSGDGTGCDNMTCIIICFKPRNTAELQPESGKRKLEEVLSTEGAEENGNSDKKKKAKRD
UniProt Q13523, sequence (Q13523 whole entry, looked up): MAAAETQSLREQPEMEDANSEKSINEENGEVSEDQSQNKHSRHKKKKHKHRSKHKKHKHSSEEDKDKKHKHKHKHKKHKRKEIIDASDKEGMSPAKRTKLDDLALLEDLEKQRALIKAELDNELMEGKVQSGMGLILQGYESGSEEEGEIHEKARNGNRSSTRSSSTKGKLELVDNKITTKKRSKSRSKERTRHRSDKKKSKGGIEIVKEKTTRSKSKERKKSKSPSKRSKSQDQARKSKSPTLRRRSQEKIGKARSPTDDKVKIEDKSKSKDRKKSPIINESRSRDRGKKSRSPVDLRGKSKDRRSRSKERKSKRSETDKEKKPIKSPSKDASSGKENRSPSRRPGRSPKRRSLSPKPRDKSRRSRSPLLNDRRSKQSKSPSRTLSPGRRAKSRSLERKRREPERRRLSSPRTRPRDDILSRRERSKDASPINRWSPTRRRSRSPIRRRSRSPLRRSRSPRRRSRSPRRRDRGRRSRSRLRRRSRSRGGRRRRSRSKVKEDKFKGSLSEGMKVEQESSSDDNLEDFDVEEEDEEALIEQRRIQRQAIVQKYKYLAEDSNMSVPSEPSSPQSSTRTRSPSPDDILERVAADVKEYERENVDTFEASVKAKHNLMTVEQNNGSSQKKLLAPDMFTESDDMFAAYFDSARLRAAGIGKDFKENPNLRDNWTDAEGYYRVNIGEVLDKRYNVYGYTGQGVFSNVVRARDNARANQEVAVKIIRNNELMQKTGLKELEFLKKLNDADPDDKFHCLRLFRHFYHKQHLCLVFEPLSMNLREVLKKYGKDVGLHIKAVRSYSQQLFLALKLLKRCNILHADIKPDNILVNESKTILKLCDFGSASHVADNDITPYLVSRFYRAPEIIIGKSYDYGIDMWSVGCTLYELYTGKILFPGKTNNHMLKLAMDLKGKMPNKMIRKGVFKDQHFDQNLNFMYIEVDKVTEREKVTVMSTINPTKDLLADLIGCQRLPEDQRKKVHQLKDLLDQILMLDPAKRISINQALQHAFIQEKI
UniProt Q8NHP8, sequence (Q8NHP8 whole entry, looked up): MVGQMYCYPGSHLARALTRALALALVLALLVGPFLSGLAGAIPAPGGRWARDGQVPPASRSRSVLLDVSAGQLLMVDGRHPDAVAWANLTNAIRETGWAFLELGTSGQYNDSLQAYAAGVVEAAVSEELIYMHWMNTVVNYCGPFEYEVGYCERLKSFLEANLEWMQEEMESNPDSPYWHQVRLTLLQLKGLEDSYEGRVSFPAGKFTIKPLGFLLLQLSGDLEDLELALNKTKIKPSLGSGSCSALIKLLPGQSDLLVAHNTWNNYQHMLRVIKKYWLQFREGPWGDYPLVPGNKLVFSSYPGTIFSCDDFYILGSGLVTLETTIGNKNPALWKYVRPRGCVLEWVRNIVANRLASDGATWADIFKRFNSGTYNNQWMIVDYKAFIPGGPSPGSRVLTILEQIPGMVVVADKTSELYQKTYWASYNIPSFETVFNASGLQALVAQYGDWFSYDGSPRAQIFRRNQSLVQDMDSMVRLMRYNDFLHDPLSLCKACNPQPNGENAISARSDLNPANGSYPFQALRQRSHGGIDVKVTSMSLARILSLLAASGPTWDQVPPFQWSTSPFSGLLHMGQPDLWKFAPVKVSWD
UniProt Q15365, sequence (Q15365 whole entry, looked up): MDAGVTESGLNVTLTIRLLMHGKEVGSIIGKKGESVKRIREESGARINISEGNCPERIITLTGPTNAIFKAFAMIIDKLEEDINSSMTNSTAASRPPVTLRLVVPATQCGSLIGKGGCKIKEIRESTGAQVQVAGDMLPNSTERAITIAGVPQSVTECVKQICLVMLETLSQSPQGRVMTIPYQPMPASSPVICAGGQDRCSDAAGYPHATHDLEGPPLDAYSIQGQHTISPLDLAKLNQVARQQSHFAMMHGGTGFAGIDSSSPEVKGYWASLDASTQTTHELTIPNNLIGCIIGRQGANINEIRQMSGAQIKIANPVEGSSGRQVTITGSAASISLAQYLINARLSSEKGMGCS
UniProt P11216, sequence (P11216 whole entry, looked up): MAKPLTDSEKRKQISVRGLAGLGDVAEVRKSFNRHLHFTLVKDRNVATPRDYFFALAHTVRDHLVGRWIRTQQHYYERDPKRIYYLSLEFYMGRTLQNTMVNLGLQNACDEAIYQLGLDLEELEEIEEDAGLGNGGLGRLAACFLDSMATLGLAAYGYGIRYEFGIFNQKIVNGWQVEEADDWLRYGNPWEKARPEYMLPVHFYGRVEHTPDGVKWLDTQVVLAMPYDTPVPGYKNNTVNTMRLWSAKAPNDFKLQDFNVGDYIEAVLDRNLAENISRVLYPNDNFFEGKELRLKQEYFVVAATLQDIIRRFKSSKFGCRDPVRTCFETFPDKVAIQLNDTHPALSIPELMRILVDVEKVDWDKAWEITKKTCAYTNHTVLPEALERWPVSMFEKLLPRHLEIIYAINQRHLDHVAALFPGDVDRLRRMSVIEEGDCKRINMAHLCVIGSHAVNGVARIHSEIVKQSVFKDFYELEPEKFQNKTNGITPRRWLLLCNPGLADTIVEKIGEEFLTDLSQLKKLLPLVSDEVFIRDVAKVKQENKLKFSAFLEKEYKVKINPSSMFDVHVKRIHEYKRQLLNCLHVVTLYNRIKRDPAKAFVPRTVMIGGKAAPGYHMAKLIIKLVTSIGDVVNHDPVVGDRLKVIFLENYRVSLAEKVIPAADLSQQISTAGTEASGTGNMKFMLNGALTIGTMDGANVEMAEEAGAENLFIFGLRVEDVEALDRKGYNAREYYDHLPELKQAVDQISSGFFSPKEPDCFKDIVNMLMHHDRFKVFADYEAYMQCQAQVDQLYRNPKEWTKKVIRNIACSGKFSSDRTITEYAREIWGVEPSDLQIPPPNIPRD
UniProt Q15172, sequence (Q15172 whole entry, looked up): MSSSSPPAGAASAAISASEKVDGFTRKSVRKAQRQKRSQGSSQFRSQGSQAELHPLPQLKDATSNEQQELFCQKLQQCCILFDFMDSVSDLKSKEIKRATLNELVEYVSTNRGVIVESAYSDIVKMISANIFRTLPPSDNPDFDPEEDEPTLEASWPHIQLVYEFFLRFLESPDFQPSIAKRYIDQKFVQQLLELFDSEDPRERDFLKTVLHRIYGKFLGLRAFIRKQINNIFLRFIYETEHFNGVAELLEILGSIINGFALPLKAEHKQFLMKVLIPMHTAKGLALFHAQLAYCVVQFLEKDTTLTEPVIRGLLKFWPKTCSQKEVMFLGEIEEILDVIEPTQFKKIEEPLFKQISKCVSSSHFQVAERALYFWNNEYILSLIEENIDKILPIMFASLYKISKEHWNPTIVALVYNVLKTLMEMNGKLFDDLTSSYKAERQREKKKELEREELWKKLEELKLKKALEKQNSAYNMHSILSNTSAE
UniProt Q6L8Q7, sequence (Q6L8Q7 whole entry, looked up): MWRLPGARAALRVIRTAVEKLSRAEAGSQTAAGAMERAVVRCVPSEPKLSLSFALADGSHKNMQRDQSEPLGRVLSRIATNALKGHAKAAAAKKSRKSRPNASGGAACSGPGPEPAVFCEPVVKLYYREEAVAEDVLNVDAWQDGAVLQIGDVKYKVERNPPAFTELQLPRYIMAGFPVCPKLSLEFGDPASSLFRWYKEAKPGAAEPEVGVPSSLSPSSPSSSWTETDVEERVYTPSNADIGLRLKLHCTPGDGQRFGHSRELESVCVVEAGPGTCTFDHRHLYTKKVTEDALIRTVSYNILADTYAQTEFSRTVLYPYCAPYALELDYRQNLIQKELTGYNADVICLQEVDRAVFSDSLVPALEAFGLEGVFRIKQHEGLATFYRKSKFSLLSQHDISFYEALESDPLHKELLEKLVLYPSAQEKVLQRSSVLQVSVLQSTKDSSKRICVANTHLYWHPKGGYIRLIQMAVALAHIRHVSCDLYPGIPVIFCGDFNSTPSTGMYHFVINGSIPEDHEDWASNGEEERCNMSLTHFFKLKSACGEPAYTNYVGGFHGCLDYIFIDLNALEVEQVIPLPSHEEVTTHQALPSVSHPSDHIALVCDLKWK
UniProt Q8NBL1, sequence (Q8NBL1 whole entry, looked up): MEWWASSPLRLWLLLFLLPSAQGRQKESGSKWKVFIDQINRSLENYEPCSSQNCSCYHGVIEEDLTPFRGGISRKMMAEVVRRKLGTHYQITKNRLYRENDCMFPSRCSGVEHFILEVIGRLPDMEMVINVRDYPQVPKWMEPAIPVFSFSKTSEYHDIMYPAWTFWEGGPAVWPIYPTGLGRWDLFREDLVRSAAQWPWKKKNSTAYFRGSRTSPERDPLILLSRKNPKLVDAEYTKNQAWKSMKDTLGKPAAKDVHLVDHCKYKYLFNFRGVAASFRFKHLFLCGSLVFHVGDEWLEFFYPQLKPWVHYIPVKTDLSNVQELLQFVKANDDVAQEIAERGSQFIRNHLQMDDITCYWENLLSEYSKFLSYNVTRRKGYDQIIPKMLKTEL
UniProt Q9Y3C6, sequence (Q9Y3C6 whole entry, looked up): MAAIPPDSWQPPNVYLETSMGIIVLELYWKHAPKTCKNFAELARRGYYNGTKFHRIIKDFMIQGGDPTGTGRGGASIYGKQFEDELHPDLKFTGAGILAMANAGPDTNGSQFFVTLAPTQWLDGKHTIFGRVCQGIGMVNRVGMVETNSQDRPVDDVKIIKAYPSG

Target | log2 fold change
PARN (UniProt O95453) | -0.127
PEF1 (UniProt Q9UBV8) | -0.019
POLD1 (UniProt P28340) | 0.036
PARG (UniProt Q86W56) | -0.094
PRMT7 (UniProt Q9NVM4) | 0.067
PDLIM7 (UniProt Q9NR12) | 0.026
POLD3 (UniProt Q15054) | -0.049
POLR2A (UniProt P24928) | 0.321 (active)
PLD3 (UniProt Q8IV08) | 0.006
PPIL1 (UniProt Q9Y3C6) | 0.045
PPP2R5A (UniProt Q15172) | -0.21
PPOX (UniProt P50336) | 0.427
PLBD2 (UniProt Q8NHP8) | 0.003
PRKAR2B (UniProt P31323) | -0.271
PJA2 (UniProt O43164) | 0.097
PCBP1 (UniProt Q15365) | -0.12
PGK2 (UniProt P07205) | 0.078
PSMD6 (UniProt Q15008) | -0.02
POLR2K (UniProt P53803) | -0.011

Target | log2 fold change
PSMD9 (UniProt O00233) | -0.018
PDSS2 (UniProt Q86YH6) | 0.098
PYGL (UniProt P06737) | 0.013
PYGB (UniProt P11216) | -0.045
PDE12 (UniProt Q6L8Q7) | 0.027
POLR1A (UniProt O95602) | -0.03
PBK (UniProt Q96KB5) | -0.136
PFAS (UniProt O15067) | -0.152
PRKACA (UniProt P17612) | -0.105
PSMD12 (UniProt O00232) | 0.029
POGLUT1 (UniProt Q8NBL1) | -0.011
PTDSS1 (UniProt P48651) | -0.039
PRKAB2 (UniProt O43741) | -0.484 (active)
PPM1G (UniProt O15355) | -0.026
PARL (UniProt Q9H300) | 0.025
PIP4K2C (UniProt Q8TBX8) | 0.033
PRPF4B (UniProt Q13523) | 0.007
POM121 (UniProt Q96HA1) | -0.043
